Results published in the supplement of paper PMC7156485.
Counter-ions that a name gives are not always drawn. ± gives the standard deviation of the averaged measurements.

Assays:
Conditions in all cases: concentration: 10 µM; 24 h
[1] = test system: HCC1569; test: cell number relative to DMSO (% of DMSO); higher = more cells (less growth inhibition / toxicity)
Outline: (§1)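 After 24 h at 37 °C with compounds at 10 µM, in triplicate, HCC1569 and TDF cells were fixed with 3.7% formaldehyde. Immunostaining used a rabbit anti-H1.0 antibody and an AlexaFluor 647 secondary, with DAPI, and six fields per well were imaged at ×10. H1.0 nuclear intensity or cell number is presented as percent of the plate control, from the median of replicates, with HCC1569 values smoothed for positional effects.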

[2] = test system: TDF; test: as above
Outline: as §1

[3] = test system: TDF; test: H1.0 immunofluorescence intensity relative to DMSO (% of DMSO); higher = stronger H1.0 induction, active = 120 or more
Outline: as §1

[4] = test system: HCC1569; test: H1.0 immunofluorescence intensity relative to DMSO (% of DMSO); higher = stronger H1.0 induction, active = 140 or more
Outline: as §1
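For H1.0 immunofluorescence intensity relative to DMSO in this document: TDF is a line of transformed human dermal fibroblasts of mesenchymal origin.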
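For cell number relative to DMSO in this document: TDF denotes transformed human dermal fibroblasts of mesenchymal origin.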

Structure (SMILES) | cell number [1] | cell number [2] | H1.0 immunofluorescence intensity [3] | H1.0 immunofluorescence intensity [4]
CC1c2cccc(O)c2C(O)=C2C(=O)C3(O)C(O)=C(C(N)=O)C(=O)C(N(C)C)C3C(O)C21.Cl (stereo not given) [Doxycycline hydrochloride] | 96.5 | 107 | 96.9 (inactive) | 105 (inactive)
COC(=O)C1C2CC3c4[nH]c5cc(OC)ccc5c4CCN3CC2CC(OC(=O)c2cc(OC)c(OC)c(OC)c2)C1OC (stereo not given) [Reserpine] | 99.2 | 86.3 | 101 (inactive) | 101 (inactive)
Cc1ccccc1C(OCCN(C)C)c1ccccc1.O=C(O)CC(O)(CC(=O)O)C(=O)O (stereo not given) [Orphenadrine citrate] | 111 | 113 | 91.6 (inactive) | 96.1 (inactive)
CCc1c(CC(N)=O)c2cc(OCCCP(=O)(O)O)ccc2n1Cc1ccccc1 | 101 | 104 | 96 (inactive) | 101 (inactive)
CCCCCCCCCCCCCCCC(O)C(CO)NC(=O)CCCCCCC (stereo not given) [C8 Dihydroceramide] | 100 | 104 | 97.1 (inactive) | 108 (inactive)
CN(C)CCC=C1c2ccccc2COc2ccc(CC(=O)O)cc21 [Olopatadine] | 102 | 106 | 90.3 (inactive) | 102 (inactive)
CCCCCC(O)C=CC=O (racemic) | 99.2 | 109 | 93.8 (inactive) | 106 (inactive)
Cl.O=C(c1ccc(OCCN2CCCCC2)cc1)c1c(-c2ccc(O)cc2)sc2cc(O)ccc12 [Raloxifene hydrochloride] | 90.1 | 100 | 109 (inactive) | 121 (inactive)
O=c1c(O)c(-c2ccccc2)oc2cc(O)cc(O)c12 [Galangine] | 98.1 | 91.3 | 101 (inactive) | 100 (inactive)
CNC1(C)C2CCC(C2)C1(C)C.Cl (stereo not given) [Mecamylamine hydrochloride] | 106 | 108 | 94.1 (inactive) | 93.5 (inactive)
O=c1c(-c2ccc(O)cc2)coc2cc(O)ccc12 [Daidzein] | 101 ± 2.1 | 107 ± 14 | 92.4 (inactive) | 94.6 (inactive)
CCCCCC=CCC=CC=CC=CC(SCC(N)C(=O)NCC(=O)O)C(O)CCCC(=O)O (stereo not given) [Leukotriene D4] | 106 | 99.8 | 92.1 (inactive) | 97.3 (inactive)
COc1ccc(-c2cc(=O)c3c(O)cc(OC4OC(COC5OC(C)C(O)C(O)C5O)C(O)C(O)C4O)cc3o2)cc1O (stereo not given) [Diosmin] | 104 | 107 | 91.8 (inactive) | 92 (inactive)
CC(COc1ccccc1)N(CCCl)Cc1ccccc1.Cl (stereo not given) [Phenoxybenzamine.HCl] | 106 | 103 | 97.7 (inactive) | 102 (inactive)
NC(=O)Nc1sc(-c2ccc(F)cc2)cc1C(N)=O [IKK-2 Inhibitor IV] | 80.1 | 103 | 95.8 (inactive) | 186 (active)
CCCCCCCCC=CCC=CCC=CCCCC(=O)O [5(Z), 8(Z), 11(Z)-Eicosatrienoic Acid] | 102 ± 2.9 | 105 ± 7.9 | 98.1 (inactive) | 97.8 (inactive)
S=C(Nc1ccccc1)Nc1nccs1 [1-Phenyl-3-(2-thiazolyl)-2-thiourea] | 95.5 | 86.9 | 99.5 (inactive) | 102 (inactive)
COC1=C(OC)C(=O)C(CCCCCCCCCCO)=C(C)C1=O [Idebenone] | 101.26 ± 0.079 | 96.02 ± 0.62 | 101 (inactive) | 102 (inactive)
COc1cc(-c2ccc(=O)[nH]n2)ccc1OC(F)F [Zardaverine] | 106 ± 5.7 | 107 ± 9.4 | 91.5 (inactive) | 110 (inactive)
CCCCCC(O)C=CC=CC=CC(O)CC=CCCCC(=O)O [8(R),15(S)-DIHETE all trans] | 102 | 107 | 91.4 (inactive) | 98.4 (inactive)
CC(C)C1CCC(C(=O)NC(Cc2ccccc2)C(=O)O)CC1 (stereo not given) [Nateglinide] | 105 | 112 | 96.1 (inactive) | 102 (inactive)
O=C(Nc1cccc(Nc2nccc(Nc3cccc(C(F)(F)F)c3)n2)c1)C1CC1 [Aurora Kinase Inhibitor III] | 63 ± 1.4 | 35.8 ± 3.4 | 129 (active) | 247 (active)
CC(C)c1cc(C(C)C)c(CC(=O)NS(=O)(=O)Oc2c(C(C)C)cccc2C(C)C)c(C(C)C)c1 | 94.4 | 103 | 89.8 (inactive) | 110 (inactive)
C#CCNCc1cc2cc(OCc3ccccc3)ccc2[nH]1 [N-((5-(benzyloxy)-1H-indol-2-yl)methyl)prop-2-yn-1-amine] | 82.8 | 91 | 96 (inactive) | 136 (inactive)
O=C(O)CCCC=CCC1C2CCC(O2)C1CNNC(=O)Nc1ccccc1 (stereo not given) | 102 | 103 | 92.8 (inactive) | 99.7 (inactive)

Structure (SMILES) | cell number [1] | cell number [2] | H1.0 immunofluorescence intensity [3] | H1.0 immunofluorescence intensity [4]
CC1(C)CCCC(C)(C2CCC3(C)C2C(O)CC2C4(C)CCC(O)C(C)(C)C4C(O)CC23C)O1 (stereo not given) [Panaxatriol] | 100 | 93.4 | 94.8 (inactive) | 99.6 (inactive)
CCN(CC)CCOC(=O)c1cc(Cl)c(N)cc1OC.Cl [SDZ-205,557 hydrochloride] | 105 | 98.8 | 85.4 (inactive) | 86.8 (inactive)
O=C(CCc1ccc(O)cc1)c1c(O)cc(O)cc1O [Phloretin] | 97.73 ± 0.41 | 98.5 ± 17 | 96.1 (inactive) | 107 (inactive)
CN1CCc2cc3c(cc2C(=O)Cc2ccc4c(c2C1)OCO4)OCO3 [Protopine] | 99.4 | 108 | 97.6 (inactive) | 92.4 (inactive)
CCCN1CCCC[C@H]1C(=O)Nc1c(C)cccc1C.Cl.O | 99.7 | 103 | 99 (inactive) | 113 (inactive)
Cl.Cl.Cl.Cl.NCCCNCCCCNCCCN [Spermine tetrahydrochloride] | 102 | 104 | 92.3 (inactive) | 86.7 (inactive)
COc1cc2c3cc1Oc1cc(ccc1O)CC1c4c(cc(OC)c(O)c4Oc4ccc(cc4)CC3N(C)CC2)CC[N+]1(C)C (single isomer, unassigned; (+)) [(+)-Tubocurarine chloride] | 103 | 92.5 | 104 (inactive) | 89.2 (inactive)
N#CC(=Cc1ccc(O)c(O)c1)C(=O)c1ccc(O)c(O)c1 [Tyrphostin AG 538] | 80.4 | 97.3 | 99.2 (inactive) | 190 (active)
C#CCN1C(C)=C(C(=O)OC)C(c2cccc([N+](=O)[O-])c2)C(C(=O)OCC)=C1C (stereo not given) | 97.2 | 107 | 89.2 (inactive) | 103 (inactive)
Oc1cccc(-c2nc(N3CCOCC3)c3oc4ncccc4c3n2)c1 | 56.8 | 70 | 88 (inactive) | 205 (active)
O=C1Nc2ccc(Cl)cc2C1=Cc1cc(Cl)c(O)c(Cl)c1 [PKR Inhibitor, Negative Control] | 101 | 98.8 | 95.1 (inactive) | 128 (inactive)
Nc1ccc(C(=O)Nc2cccc(-c3nc(N4CCOCC4)c4oc5ncccc5c4n3)c2)cn1 [PIKfyve Inhibitor] | 63.9 | 56.2 | 112 (inactive) | 151 (active)
CN1c2cc3c(cc2N=C(c2ccc(C(=O)O)cc2)c2ccccc21)C(C)(C)CCC3(C)C | 77 | 88.5 | 93.8 (inactive) | 112 (inactive)
CC1=C(C(=O)O)N2C(=O)C(NC(=O)C(N)c3ccccc3)C2SC1 (stereo not given) [Cephalexin hydrate] | 104 | 111 | 102 (inactive) | 96.5 (inactive)
COC(=O)/C=C/c1cccc(N(Cc2ccc(-c3ccc(N(C)C)cc3)cc2)C(=O)C2CCCCC2)c1 | 91.5 | 95.9 | 90.7 (inactive) | 106 (inactive)
CCCCCCCCCCCCCCCCCCCCCC(=O)O [Docosanoic acid] | 101 | 104 | 101 (inactive) | 101 (inactive)
CC1CN(S(=O)(=O)c2cccc3cnccc23)CCN1.Cl.Cl (stereo not given) | 111 | 109 | 86.2 (inactive) | 81.1 (inactive)
CC1=CC(=O)C(C(C)C)=CC1=O [Thymoquinone] | 104 ± 1.4 | 102 ± 3.6 | 93.5 (inactive) | 93.3 (inactive)
CCn1c(=O)c2[nH]c(-c3ccccc3)nc2n(CC)c1=O [1,3-Diethyl-8-phenylxanthine] | 98.9 | 103 | 90.7 (inactive) | 87.1 (inactive)
COC(=O)Nc1nc2ccc(C(=O)c3ccccc3)cc2[nH]1 [Mebendazol] | 69.2 | 11.6 | 188 (active) | 127 (inactive)
Cc1cc(C)c(C=C2C(=O)Nc3ccccc32)[nH]1 [VEGF Receptor 2 Kinase Inhibitor III] | 100 | 105 | 91.1 (inactive) | 108 (inactive)
CC(C)CNCc1ccc(-c2ccccc2S(=O)(=O)N2CCCC2)cc1.Cl | 96 | 99.2 | 88.9 (inactive) | 100 (inactive)
CN1CC(O)C(O)C(O)C1CO (stereo not given) [N-Methyl-1-deoxynojirimycin] | 53 | 57 | 109 (inactive) | 185 (active)
CC(C)(C)NCC(O)COc1nsnc1N1CCOCC1 (stereo not drawn) [S(-)-Timolol maleate] | 97.5 | 104 | 93 (inactive) | 110 (inactive)
O=c1cc(-c2ccc(O)cc2)oc2cc(OC3OC(CO)C(O)C(O)C3O)c(C3OC(CO)C(O)C(O)C3O)c(O)c12 (stereo not given) [Saponarin] | 98.8 | 89.5 | 108 (inactive) | 94.4 (inactive)
